Tat transport = inhibitors of E. coli Tat protein transport | E. coli MC4100 TorA-mCherry Tat export, fluorescence | inhibition, % at 10 µM | hit rate 0.036% among 340,000 | AID 488895;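 active = mean replicate inhibition at least 50% and at least half of replicates individually reaching 50%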;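 also: exported cargo escapes ClpAP degradation while cytoplasmic cargo is degraded and loses fluorescence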
E coli growth-1 = blocks Escherichia coli growth; OD600, 23 h; hits give low values; OD600 absorbance (concentration not given with the values); hit rate 0.21% among 330,000;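 active = OD600 absorbance below the run mean of sample wells minus 3.6 SD, in any replicate, cut at about 0.56 in these data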
AddAB inh = less growth of phage-infected E. coli with AddAB; E. coli expressing H. pylori AddAB, absorbance growth; hit rate 0.29% among 330,000; inhibition, % at 11.9 µM; in the data active = inhibition above about 12%
E coli growth-2 = bacterial growth inhibition, counter-screen for AddAB inhibitors | E. coli V3065 growth, OD600 absorbance, 18 h | inhibition, % at 11.9 µM | hit rate 0.27% among 330,000 | AID 449728;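 active = inhibition above the campaign's mean inhibition across all tested compounds plus 3 SD, cut at about 9.9% in these data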;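 also: uninfected addAB+ strain grown without phage in ampicillin broth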
phage Ecoli inh = E. coli growth loss with phage present | growth absorbance | inhibition, % at 11.9 µM | hit rate 0.26% among 360,000 | AID 651602; in the data active = inhibition above about 11%
AddAB conf = confirmation screen: growth loss of phage-infected E. coli expressing H. pylori AddAB; hit rate 64% among 880; shares compounds with AddAB inh; E. coli V3065 expressing H. pylori AddAB, T4 phage, OD; T4 phage with gene 2 nonsense mutations; inhibition, % at 11.9 µM;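 active = mean inhibition above a set limit taken from the earlier primary screen, cut at about 13% in these data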;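 also: higher means less bacterial growth since AddAB block lets phage replicate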
RecBCD counter = reduces growth of phage-infected RecBCD+ E. coli, AddAB inhibitor counter-screen. inhibition, % at 11.9 µM. shares compounds with AddAB inh. hit rate 73% among 880. E. coli V66 + mutant T4 phage, OD growth;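 active = mean inhibition above the mean of solvent-only control wells plus 3 SD, cut at about 4% in these data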;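 also: optical density read after an 18 h incubation at 37 °C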
bact viab count = counter-screen for AddAB inhibitors: inhibitors of bacterial viability. shares compounds with AddAB inh. absorbance (AddAB counterscreen). inhibition, % at 11.9 µM. hit rate 35% among 880. AID 488956; in the data active = inhibition above about 25%
RecBCD conf = growth loss of phage-infected V66 E. coli, RecBCD confirmation screen | shares compounds with phage Ecoli inh | E. coli V66 + T4 2- phage, growth OD | inhibition, % at 11.9 µM | hit rate 45% among 890;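 active = mean inhibition over triplicates exceeding the hit threshold derived in the original primary screen, cut at about 11% in these data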
Ecoli viability = bacterial viability inhibition counter-screen for RecBCD; E. coli viability, absorbance (OD) growth; AID 651983; shares compounds with phage Ecoli inh; hit rate 29% among 890; inhibition, % at 11.9 µM; in the data active = inhibition above about 20%;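 also: E. coli strain V66 grown with compound alone and no phage infection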
AddAB counter = growth loss of phage-infected AddAB E. coli, RecBCD counter-screen; inhibition, % at 11.9 µM; shares compounds with phage Ecoli inh; E. coli expressing H. pylori AddAB + T4 phage, OD growth; gene 2 mutant T4, recBCD-deleted host; hit rate 45% among 890;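 active = mean inhibition above the solvent-only control wells' mean plus 3 SD, cut at about 22% in these data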;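 also: higher means less bacterial growth from phage killing when AddAB is blocked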
A number is an active result. Most compounds without a hit are left out; they make up all but 0.5% or so of the library.

Results for O=C(NNC(=S)Nc1ccc(Cl)c(Cl)c1)c1ccccn1 ?
Tat transport: inactive; E coli growth-1: inactive; AddAB inh: 14; E coli growth-2: 17; phage Ecoli inh: 17; AddAB conf: 26; RecBCD counter: 17; bact viab count: 25; RecBCD conf: 14; Ecoli viability: inactive; AddAB counter: 34

Results for O=C(CNCc1ccccc1Cl)Nc1cc(S(=O)(=O)N2CCOCC2)ccc1Cl ?
Tat transport: inactive; E coli growth-1: inactive; AddAB inh: inactive; E coli growth-2: inactive; phage Ecoli inh: inactive

Results for COc1ccc(CCC(C)=NNC(N)=O)cc1 ?
E coli growth-1: inactive

How did CCn1cc(C(=O)O)c(=O)c2cc(F)c(N3CCN(C(=S)NC(=O)c4ccccc4)CC3)cc21 do in these assays?
Tat transport: inactive; E coli growth-1: 0.077; AddAB inh: 101; E coli growth-2: 101; phage Ecoli inh: 82; AddAB conf: 99; RecBCD counter: 100; bact viab count: 103; RecBCD conf: 100; Ecoli viability: 100; AddAB counter: 100

Results for COc1ccc(S(=O)(=O)N(C)CC2Oc3c(NC(=O)NC4CCCCC4)cccc3C(=O)N(C(C)CO)CC2C)cc1 (stereo not given) ?
E coli growth-1: inactive

What do the screens show for `CC(C(=O)Nc1ccc2ccccc2c1)C1C[C@@]1(C)C(NC(=O)c1cccnc1)c1ccccc1` (stereo not given in full)?
E coli growth-1: inactive

Results for CCCC=C(CCC)C(NC(=O)c1ccc(C(F)(F)F)cc1)c1ccccc1 (stereo not given) ?
E coli growth-1: inactive

What do the screens show for `COc1cccc(/C=N/Nc2ccc([N+](=O)[O-])cn2)c1O`?
Tat transport: inactive; AddAB inh: 26; E coli growth-2: 22; phage Ecoli inh: 18; AddAB conf: 21; RecBCD counter: 17; bact viab count: inactive; RecBCD conf: 12; Ecoli viability: inactive; AddAB counter: inactive

How did COc1ccc(/C=C2\SC(=O)N(CC(=O)NNC(=O)c3ccccc3O)C2=O)cc1 do in these assays?
Tat transport: inactive; E coli growth-1: inactive; AddAB inh: 17; E coli growth-2: 10; phage Ecoli inh: 15; AddAB conf: inactive; RecBCD counter: 10; bact viab count: inactive; RecBCD conf: inactive; Ecoli viability: inactive; AddAB counter: inactive

How did CCN(CC)CCNS(=O)(=O)c1ccc(C(=O)NN)cc1 do in these assays?
Tat transport: inactive; E coli growth-1: inactive; AddAB inh: inactive; E coli growth-2: inactive; phage Ecoli inh: inactive

Results for CNC[C@H](Cc1ccccc1)NC[C@@H](Cc1cccc2ccccc12)NCCc1ccc(C)cc1 ?
Tat transport: inactive; AddAB inh: inactive; E coli growth-2: inactive; phage Ecoli inh: inactive

Results for C=CCNC(=S)N1CCN(c2cc3c(cc2F)c(=O)c(C(=O)O)cn3CC)CC1 ?
Tat transport: inactive; E coli growth-1: 0.076; AddAB inh: 100; E coli growth-2: 99; phage Ecoli inh: 41; AddAB conf: 103; RecBCD counter: 101; bact viab count: 104; RecBCD conf: 103; Ecoli viability: 105; AddAB counter: 104

What do the screens show for `CC(C)CC(NC(=O)OC(C)(C)C)C(=O)N1CCC(C(=O)O)CC1` (stereo not given)?
E coli growth-1: inactive

Results for COc1ccc(/C=C2\SC(=O)N(CC(=O)NNC(=O)c3ccccc3O)C2=O)cc1OC ?
Tat transport: inactive; AddAB inh: 23; E coli growth-2: 18; phage Ecoli inh: 16; AddAB conf: 20; RecBCD counter: 14; bact viab count: inactive; RecBCD conf: inactive; Ecoli viability: inactive; AddAB counter: inactive

Results for CC(C)(C)C1COC(=O)C(NC(=O)OCC2c3ccccc3-c3ccccc32)CC=CCC(CC(=O)NCCO)C(=O)N1 (stereo not given) ?
E coli growth-1: inactive

Screening data (PubChem)
